From PubChem BioAssay (Tox21) come the findings set out here.

Structures are written as SMILES. “And” between values parts separate entries of the source, which are not always exact repeats. Identical values can stand only once. Inconclusive results are not listed. A call without a number means that no potency is given here. Where a structure was tested more than once in an assay, its records may differ in their call. The source made the active and inactive calls. Unless noted, calls come from the whole dose curve; as a rule, active = well fitted cell-killing curve with a large enough effect in the repeat runs; inconclusive = weak or mixed curves, or effect the other way; inactive = no such curve, though single readings can be large or run the other way.

One test can be described thus: qHTS assay for small molecule activators of the heat shock response signaling pathway - cell viability counter screen (AID 743209). Note: nearly all actives have a fitted effect of over 50% in size. Note: potency is the fitted concentration of half-maximal effect. The following applies: HSE-bla HeLa viability, CellTiter-Glo luminescence, 5 h; series mostly up to 62.6 µM. The method in brief: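 HSE-bla HeLa; 1500 cells/well; overnight 37 C, 5% CO2; compound 5 h 37 C; LiveBLAzer B/G substrate 2.5 h RT; CellTiter-Glo 30 min RT; luminescence.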
(qHTS replaces the single test concentration by a dilution series.)
In the case of `CC1(C)O[C@@H]2C[C@H]3[C@@H]4C[C@H](F)C5=CC(=O)C=C[C@]5(C)[C@@]4(F)[C@@H](O)C[C@]3(C)[C@]2(C(=O)CO)O1`, the Potency entry was “inactive”. Same read-out and setting: with `CCCCCCCC/C=C\CCCCCCCC(=O)O` the entry was “inactive and 34.7 µM (active)”; with `CN(C)C`, “inactive”; with `CCC(Cc1c(I)cc(I)c(N)c1I)C(=O)O` (stereo unspecified), “inactive”. The same measure, in the same setting: for `Cc1ccc([N+](=O)[O-])c(C)c1` the value was “inactive”; for `O=C1CCc2ccccc2O1`, “inactive”; for `[Na+]`, “inactive”.

In the case of `C1COCCN1`, the Potency entry is “inactive”. The same measure, in the same setting: for `Nc1cc(Cl)c(N)c(Cl)c1` the value was “inactive”; for `CC(C)(C)c1cccc(C(C)(C)C)c1O`, “inactive”. Same read-out and setting: for `C=CCNCC=C` the value was “inactive”. In the case of `FC(F)(F)C(Cl)Br` (stereo unspecified), the Potency entry is “inactive”.

Take `CCCCCC1C(=O)CCC1CC(=O)OC` (stereo unspecified): the Potency entry was “inactive”. Same read-out and setting: for `NCCOCCO` the value was “inactive”; for `CNC[C@H](O)c1ccc(O)c(O)c1`, “inactive”; for `NCCS(=O)(=O)O`, “inactive”.

Take `Cc1ccc(S(=O)(=O)O)cc1C`: the Potency entry was “inactive”.

Consider `CC1(C)C(C=C(Cl)Cl)C1C(=O)OCc1cccc(Oc2ccccc2)c1` (stereo unspecified), for which the Potency entry was “inactive”. On the same count and under the same terms, for `Cc1ccc(N)c([N+](=O)[O-])c1` the value was “inactive”. For `O=C(O)c1cc(=O)[nH]c(=O)[nH]1`, the Potency entry is “inactive”.

A further test in a line: qHTS assay for small molecule activators of the heat shock response signaling pathway (AID 743210; active = well fitted activation curve with a large enough effect in the signal ratio in the repeat runs, with a control signal flat, not every such curve was filed as active; the % refers to the signal ratio). The following applies: HeLa HSE-bla reporter, beta-lactamase ratio, 5 h; series mostly up to 62.6 µM. Summed up: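 Heat shock element–beta-lactamase HeLa reporter cells; qHTS with compounds for 5 h at 37 C; detection by FRET substrate fluorescence after 2.5 h at RT.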
Take `O=S1(=O)CCCO1`: the result was inactive. The same measure, in the same setting: for `COC(=O)CC(=O)OC` the value was “inactive”; for `C=C[Si](OCCOC)(OCCOC)OCCOC`, “inactive”. Still for that read-out and setting: for `CN(C)/N=N/c1nc[nH]c1C(N)=O` the value was “inactive”; for `c1ccc2c(c1)[nH]c1ccccc12`, “inactive”.

As to `CCCCCCC(C)O` (stereo unspecified), the outcome was inactive. The same measure, in the same setting: with `CCC/C=C/C=O` the entry was “inactive”; with `CCCCCCCCCCCCO`, “inactive”; with `CC(C)[N+](C)(CCOC(=O)C1c2ccccc2Oc2ccccc21)C(C)C`, “inactive”. As for `C/C=C/C(=O)N(CC)c1ccccc1C`, the outcome was inactive. With `COC(=O)c1ccc(C)cc1`, the result was inactive. Same read-out and setting: with `CCc1cccc2c3c([nH]c12)C(CC)(CC(=O)O)OCC3` (stereo unspecified) the entry was “inactive”.

Turning to `CCCCCCCCCCCCCO`, the outcome was inactive. On the same count and under the same terms, for `CC(C)=CCO` the value was “inactive”. The same measure, in the same setting: for `CC(=O)Oc1c(C)c(C)c2c(c1C)CC[C@@](C)(CCC[C@H](C)CCC[C@H](C)CCCC(C)C)O2` the value was “inactive”; for `Cc1ccc(C(C)(C)C)cc1`, “inactive”. Still for that read-out and setting: for `CCO[Si](CCCNC(N)=O)(OCC)OCC` the value was “inactive”. Turning to `OC[C@H]1O[C@@H]2O[C@H]3[C@H](O)[C@@H](O)[C@@H](O[C@H]4[C@H](O)[C@@H](O)[C@@H](O[C@H]5[C@H](O)[C@@H](O)[C@@H](O[C@H]6[C@H](O)[C@@H](O)[C@@H](O[C@H]7[C@H](O)[C@@H](O)[C@@H](O[C@H]1[C@H](O)[C@H]2O)O[C@@H]7CO)O[C@@H]6CO)O[C@@H]5CO)O[C@@H]4CO)O[C@@H]3CO`, the result was inactive. Same read-out and setting: for `CC1(C)O[C@@H]2C[C@H]3[C@@H]4C[C@H](F)C5=CC(=O)C=C[C@]5(C)[C@@]4(F)[C@@H](O)C[C@]3(C)[C@]2(C(=O)CO)O1` the value was “inactive”; for `CN(C)C`, “inactive”.

In the case of `CCC(Cc1c(I)cc(I)c(N)c1I)C(=O)O` (stereo unspecified), the outcome was inactive. On the same count and under the same terms, with `Cc1ccc([N+](=O)[O-])c(C)c1` the entry was “inactive”; with `O=C1CCc2ccccc2O1`, “inactive”; with `[Na+]`, “inactive”. With `C1COCCN1`, the outcome was inactive.

As for `Nc1cc(Cl)c(N)c(Cl)c1`, the outcome was inactive. The same measure, in the same setting: with `CC(C)(C)c1cccc(C(C)(C)C)c1O` the entry was “inactive”. Still for that read-out and setting: with `C=CCNCC=C` the entry was “inactive”. As for `FC(F)(F)C(Cl)Br` (stereo unspecified), the result was inactive.

As for `NCCOCCO`, the result was inactive. Still for that read-out and setting: for `CNC[C@H](O)c1ccc(O)c(O)c1` the value was “inactive”; for `NCCS(=O)(=O)O`, “inactive”. For `Cc1ccc(S(=O)(=O)O)cc1C`, the outcome was inactive. On the same count and under the same terms, for `CC1(C)C(C=C(Cl)Cl)C1C(=O)OCc1cccc(Oc2ccccc2)c1` (stereo unspecified) the value was “inactive”; for `Cc1ccc(N)c([N+](=O)[O-])c1`, “inactive”. On the same count and under the same terms, for `O=C(O)c1cc(=O)[nH]c(=O)[nH]1` the value was “inactive”.
